A short description of experiment [1]: Cell Viability - LYMP2-022 (AID 987; active = well fitted cell-killing curve with a large enough effect; note: potency is the fitted concentration of half-maximal effect; nearly all actives have a fitted effect of over 55% in size). Summed up:
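Luminescent ATP read-out (CellTiter-Glo, 30 min, RT) after 24 hr, 37 C compound exposure of 2500 human lymphoblastoid cells/well in complete medium. Cytotoxicity taken as concentration-dependent ATP loss; AC50 from standard Hill equation.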

Experiment [2] in a line: Cell Viability - LYMP1-002 - Assay at 24 hr (AID 993; active = well fitted cell-killing curve with a large enough effect; note: potency is the fitted concentration of half-maximal effect). Summed up:
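CellTiter-Glo luminescence (intracellular ATP) after 24 h compound exposure, 37 C, in LYMP1-002 human lymphoblastoid cells; decreased ATP taken as cytotoxicity. AC50 from standard Hill fit of concentration-response curves.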

Experiment [3] in a line: qHTS Assay for Lipid Storage Modulators (AID 1519). For activity change, negative = inhibition: % is set by controls: 0 for no effect and ±100 for the full control effect. As to conditions: Drosophila S3 cells, BODIPY lipid droplet/cell ratio, laser cytometry, cells loaded with oleic acid. Put shortly: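 Cells seeded at 5,000 per well were treated with compounds over a concentration series and loaded with oleic acid (400 uM, as added). Lipid droplet fluorescence (488 nm excitation, 500-530 nm channel) was read by laser-scanning cytometry and normalized to 20 uM Triacsin C.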
On the technique in general: qHTS replaces the single test concentration by a dilution series.

The mark [4] stands for this setting: measured here: cell count channel max response.
Where [5] appears, read: measured here: lipid channel max response.

“And” between values parts separate entries of the source, which are not always exact repeats. Equal entries are not always repeated. Results filed as inconclusive are left out. The source made the active and inactive calls. Unless noted, calls come from the whole dose curve.

As to `Oc1cccc2cccnc12`, the Potency in experiment [1] is 10 µM (active) and 6.31 µM (active); in experiment [2], 25.1 µM (active). Moreover, the activity change, negative = inhibition in experiment [3] (at 57.5 µM (top of the series)) is 3.44% (inactive). The max response was -2.95% in experiment [3] (setting [4]) and 3.47% in experiment [3] (setting [5]).

With `O=[N+]([O-])c1cc([As](=O)(O)O)ccc1O`, the values for the activity change, negative = inhibition in experiment [3] (at 25.7 µM (top of the series)) and in experiment [3] (at 57.5 µM (top of the series)) were 0.724% (inactive) and 3.89% (inactive), respectively. Also, the max response in experiment [3] (setting [4]) is -1.97% and 10%; in experiment [3] (setting [5]), 0.435% and 19.2%.

Regarding `O=P1(NCCCl)OCCCN1CCCl` (configuration not stated), the activity change, negative = inhibition in experiment [3] (at 25.7 µM (top of the series)) was -0.105% (inactive). In addition, the max response in experiment [3] (setting [4]) was -5.65%; in experiment [3] (setting [5]), -6.2%.

The values above are taken from PubChem BioAssay (NCATS).
